The text below walks through data of PubChem BioAssay (NCI).

This is part of a sample that, as a whole, favours compounds with a hit. Of some 83,000 tested, about 20% had one in any assay.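 Plates (96-well) were seeded with cells, treated with compound at one concentration, and incubated for 48 hours before percent growth was determined.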 A number with no mark means an inactive call. The source made the active and inactive calls. How the source made its calls: active means growth percent below 10; inactive means the rest.

Test systems include NCI-H23 lung; NCI-H226 lung; NCI-H322M lung; NCI-H460 lung; HOP-92 NSCLC; NCI-H522 lung; A549/ATCC NSCLC; 786-0 renal; COLO 205 colon; HOP-62 NSCLC.
What all share (assay): NCI-60 one-dose screen, 48 h (100 = growth as untreated, 0 = no growth, -100 = all killed)
Common to all, as to details: 10 µM unless noted

On to `C=C1C(=O)O[C@H]2[C@H]1CC/C(COC(=O)/C=C\C(=O)NCc1ccc(Cn3c(=O)sn(CCCl)c3=O)cc1)=C\CC[C@@]1(C)O[C@@H]21`, for which the growth is 86.9% with NCI-H23 lung; 102% in the test on NCI-H226 lung; 104% in the test on NCI-H322M lung; 101% with NCI-H460 lung; 115% in the test on HOP-92 NSCLC; -64.4% (active) in the test on NCI-H522 lung. Further, the growth was 111% with A549/ATCC NSCLC, 83.4% in the test with 786-0 renal and 34.8% in the test with COLO 205 colon.
With `C=C(C)[C@@H]1CCC[C@]2(C(=O)O)CC[C@]3(C)[C@@H](CC[C@@H]4[C@@]5(C)C/C(=C/c6ccncc6)C(=O)C(C)(C)[C@@H]5CC[C@]43C)[C@@H]12`, the growth was 20.9% in the test on NCI-H23 lung; 36.1% in the test on NCI-H226 lung; 26.3% in the test on NCI-H322M lung; 5.65% (active) in the test on NCI-H460 lung; 57.2% in the test on HOP-92 NSCLC; 16.6% in the test with NCI-H522 lung. Moreover, the growth is 16.3% in the test on A549/ATCC NSCLC, 39.8% with 786-0 renal and 6.51% (active) in the test with COLO 205 colon.
`CC[N+]1(CC)CC[N+]2(CCCC(C)CC2)CC1` (stereo not given): the growth in the test on NCI-H23 lung was 102%; in the test with NCI-H226 lung it was 104%; in the test with NCI-H322M lung, 106%; with HOP-62 NSCLC it was 106%; in the test with NCI-H460 lung, 105%; in the test on NCI-H522 lung it was 93.3%. Also, the growth in the test on A549/ATCC NSCLC is 91.6%; in the test with 786-0 renal it was 99.9%; in the test with COLO 205 colon it was 113%.
Regarding `CCN1C(=O)N(CC)C2C1NN=c1s/c(=C\c3cnc(C)n3C)c(=O)n12` (stereo not given), the growth in the test with NCI-H23 lung is 38.1%; in the test on NCI-H226 lung it was 53.3%; with NCI-H322M lung, 29.6%; in the test with NCI-H460 lung, 4.44% (active); with HOP-92 NSCLC, 43%; in the test with NCI-H522 lung, -14.4% (active). The growth with A549/ATCC NSCLC is 15.8%; with 786-0 renal it was 28.4%; in the test on COLO 205 colon, 14.5%.
Consider `CN(C)CCCC1(c2ccc(F)cc2)OCc2cc(-c3cc4ccccc4s3)ccc21` (stereo not given), for which the growth in the test on NCI-H23 lung was 76.8%; in the test with NCI-H226 lung, 67.9%; in the test with NCI-H322M lung, 56.8%; with NCI-H460 lung it was -78.1% (active); in the test with HOP-92 NSCLC it was 26.8%; with NCI-H522 lung it was -9.87% (active). Further, the results for the growth in the test on A549/ATCC NSCLC, with 786-0 renal and with COLO 205 colon were -67.1% (active), 57.8% and -65.6% (active), respectively.
As for `O=C(Nc1ncc(Cc2ccccc2)s1)c1ccc2c(c1)OCCCO2`, the growth with NCI-H23 lung was 29.1%; with NCI-H226 lung, 46.2%; in the test on NCI-H322M lung, 45.4%; with NCI-H460 lung, 15.2%; in the test on HOP-92 NSCLC, 58.7%; in the test on NCI-H522 lung, -4.73% (active). Further, the growth was 33.5% with A549/ATCC NSCLC, 36.3% with 786-0 renal and 12% with COLO 205 colon.
For the compound `O=C(CCSc1nnc2n(Cc3ccccc3)c(=O)c3c4c(sc3n12)CCCC4)N1CCN(c2ccccc2)CC1`, the growth was 102% with NCI-H23 lung; 100% in the test on NCI-H226 lung; 99.8% with NCI-H322M lung; 103% in the test on HOP-62 NSCLC; 102% in the test with NCI-H460 lung; 104% in the test on NCI-H522 lung. The growth was 104% in the test with A549/ATCC NSCLC, 102% in the test on 786-0 renal and 102% in the test with COLO 205 colon.
Take `CCn1c(-c2cc3c([nH]c4ccccc43)c(-c3cccc(O)c3)n2)n[nH]c1=S`: the growth was 68.4% with NCI-H23 lung; 75.9% with NCI-H226 lung; 73.2% in the test on NCI-H322M lung; 47.1% with NCI-H460 lung; 12.7% with HOP-92 NSCLC; -10.6% (active) in the test with NCI-H522 lung. Also, the values for the growth with A549/ATCC NSCLC, in the test on 786-0 renal and with COLO 205 colon were 38%, 13.5% and 92.5%, respectively.
`C/C(=N\O)c1ccc(NC(=O)CSc2nnc(-c3cc(-c4ccc(S(N)(=O)=O)cc4)nc4ccccc34)n2-c2ccccc2)cc1`: the growth in the test with NCI-H23 lung was 89.6%; in the test with NCI-H226 lung, 80.4%; in the test on NCI-H322M lung, 86.5%; in the test on HOP-62 NSCLC it was 95.5%; with NCI-H460 lung it was 67.2%; with NCI-H522 lung, 67.4%. The values for the growth in the test with A549/ATCC NSCLC, in the test on 786-0 renal and with COLO 205 colon were 79.5%, 72.6% and 78.3%, respectively.
`c1ccc2c(c1)CCCc1nnc3nc4ccccc4n3c1-2`: the growth with NCI-H23 lung is 46.7%; in the test on NCI-H226 lung, 51.2%; with NCI-H322M lung it was 48.2%; with NCI-H460 lung, 25.8%; in the test on HOP-92 NSCLC, -2.09% (active); in the test on NCI-H522 lung, 55.6%. Further, the growth was 29.9% in the test with A549/ATCC NSCLC, 34.2% with 786-0 renal and 12% in the test with COLO 205 colon.
`Cc1ccc(CNc2ccc3nc(CCC(C)C)[nH]c3c2)cc1`: the growth in the test on NCI-H23 lung is 94.2%; with NCI-H226 lung, 89.8%; in the test with NCI-H322M lung, 100%; with NCI-H460 lung, 106%; with HOP-92 NSCLC, 56.7%; in the test with NCI-H522 lung, 84.2%. Further, the results for the growth with 786-0 renal and in the test with COLO 205 colon were 84% and 102%, respectively.
Consider `CSc1nc(C)c([N+](=O)[O-])c(N)n1`, for which the growth is 101% with NCI-H23 lung; 102% in the test with NCI-H226 lung; 93.7% in the test with NCI-H322M lung; 104% in the test on NCI-H460 lung; 89.3% in the test on HOP-92 NSCLC; 77.2% in the test with NCI-H522 lung. The growth in the test on A549/ATCC NSCLC was 76.2%; in the test on 786-0 renal, 103%; in the test with COLO 205 colon, 110%.
For the compound `CC/C=C\C[C@H](O)C/C=C1/C(=O)C=C[C@@H]1C/C=C\CCCC(=O)O`, the growth was 79.9% in the test with NCI-H23 lung; 83.1% with NCI-H226 lung; 85.6% in the test with NCI-H322M lung; 64.8% in the test with NCI-H460 lung; 75.2% in the test with HOP-92 NSCLC; -10.7% (active) in the test with NCI-H522 lung. Also, the growth is 75.9% with A549/ATCC NSCLC, 68.5% in the test on 786-0 renal and 65.4% in the test on COLO 205 colon.
For `C=C1C(=O)O[C@H]2[C@H]1CC/C(COC(=O)CSCSCC(=O)OC/C1=C/CC[C@@]3(C)O[C@H]3[C@H]3OC(=O)C(=C)[C@@H]3CC1)=C\CC[C@@]1(C)O[C@@H]21`, the growth with NCI-H23 lung is 24.6%; in the test on NCI-H226 lung, -7.99% (active); in the test on NCI-H322M lung, 79.1%; with NCI-H460 lung, 13.6%; in the test with HOP-92 NSCLC it was -13.3% (active); with NCI-H522 lung it was -77.8% (active). The growth in the test with A549/ATCC NSCLC is 72.1%; with 786-0 renal it was -6.8% (active); with COLO 205 colon, -65.5% (active).
